This is a sample that favours compounds with a hit; in the whole collection about 21% have one here.
HCV inh: inhibitors of hepatitis C virus infection. AID 651820. Huh7.5.1 HCVcc-Cre infection, luciferase reporter, 44 h. Potency, µM (series often up to 41.8 µM), inactives show at the highest dose activity change, negative = inhibition, hits mostly inhibitors. 340,000 tested, 3.4% active; further: potency means the concentration at half of the fitted maximal effect; on the % scale 0 is the no-effect control and ±100 the full control effect
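Luciferase read-out (15 sec integration) after a 15 min room-temperature substrate step quantifies HCVcc-Cre infection. Cells, 1,000 per well, had compound added 4 h post-plating, then virus at ~0.5 moi, and were cultured 44 h.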
Pf growth 48h: inhibits P. falciparum growth in the first generation, 48 h; P. falciparum luciferase growth in erythrocytes, 48 h; Potency, µM (series often up to 28.7 µM), inactives show top-dose activity change, negative = inhibition, hits mostly inhibitors; 310,000 tested, 5.9% active; AID 504832; further: potency means the concentration at half of the fitted maximal effect; on the % scale 0 is the no-effect control and ±100 the full control effect
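Cell-based growth assay: transgenic P. falciparum expressing firefly luciferase, cultured in red cells within RPMI 1640 containing 0.5% w/v Albumax, 24 mM bicarbonate and gentamycin. A drop in luciferase activity indicates inhibition.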
CHX counter: counter-screen for Shiga toxin inhibitors: cycloheximide protein synthesis inhibition; cell reporter, cycloheximide protein synthesis inhibition counterscreen; AID 2314; max response, %; 300,000 tested, 12% active; in the data active means max response mostly above about 13%, no sharp cut-off; inactive means mostly below about 14%; further: read at 38.3 µM for the half of the compounds with a filed dose; 0% is about no effect
Pf growth 96h: P. falciparum growth inhibition at 96 hours; P. falciparum luciferase reporter growth, 96 h; AID 504834; Potency, µM (doses to about 28.7 µM), for the others: top-dose activity change, negative = inhibition, usual class: inhibitors; 320,000 tested, 6.9% active; further: potency means the concentration at half of the fitted maximal effect; on the % scale 0 is the no-effect control and ±100 the full control effect
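Two parasite generations (96 h, 37 C, 5% CO2) of compound exposure in infected erythrocytes (0.05% parasitemia, 2% hematocrit). Luciferase-reporter P. falciparum; decreased luminescence indicates inhibited growth, aimed at apicoplast-acting delayed death.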
AMA1 RON2 block: AMA1-RON2 (P. falciparum) interaction inhibition; AlphaScreen AMA1-biotinylated RON2 peptide binding; Potency, µM (doses to about 58.2 µM), without a hit: top-dose activity change, negative = inhibition, usual class: inhibitors; 360,000 tested, 0.2% active; AID 720542;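 further: potency means the concentration at half of the fitted maximal effect; 0% = vehicle wells and -100% = peptide control; nearly all actives have a fitted effect of over 45% in size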
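AMA1 (3D7) with his tag at 25 nM final met compounds first, then biotinylated RON2 peptide at 25 nM; detection used donor plus acceptor beads, 10 µg/mL apiece, read by AlphaScreen after 30 min at room temperature.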
Shiga inhibitor: inhibitors of Shiga toxin in Vero cells; Vero cells, Shiga toxin protein synthesis inhibition reporter; inhibition, % at 38.7 µM; 290,000 tested, 9.2% active; AID 2315; in the data active means inhibition mostly above about 28%, no sharp cut-off; inactive means mostly below about 43%; further: 0% is about no effect
An asterisk follows results filed as active; ? = inconclusive; / = no result shown; + = active, no number; [ ] = remark or other dose. Unless noted, the call rests on the fitted dose curve; in most records, active means well fitted curve in the direction sought with a large enough effect; inconclusive means small, poorly fitted or top-dose-only effect, or another doubt; inactive means no such curve, though single readings can be large; an effect the other way counts as inactive or inconclusive.

SMILES	HCV inh	Pf growth 48h	CHX counter	Pf growth 96h	AMA1 RON2 block	Shiga inhibitor
O=C(NN(C(=O)c1ccccc1)c1ccccc1)c1ccccc1	11%	?	-3	27%	31%	-3
O=C(Nc1cccnc1)OCc1ccccc1	15%	51%	19*	-16%	5%	36
COc1c(CC=C(C)C)cc(C2CC(=O)c3c(O)cc(O)cc3O2)cc1CC=C(C)C (stereo not drawn)	?	?	+	168%	7%	19
COC(=O)c1ccc(C(=O)OCc2nc3cc4ccccc4cc3[nH]2)cc1	-5%	63%	29*	?	-8%	14*
CSc1cccc(NC(=O)C2CCCN(S(=O)(=O)c3cccs3)C2)c1 (stereo not drawn)	?	?	2	21%	-25%	9
O=C(O)C1CC=CCC1C(=O)N1CCN(c2nc(-c3ccccc3Cl)c3cc(Br)ccc3n2)CC1 (stereo not drawn)	?	12µM*	-3	?	3%	-27
O=[N+]([O-])CC(c1ccccc1)c1c[nH]c2ccccc12 (stereo not drawn)	?	/	/	/	-4%	/
CC(C)CCN1CCN(Cc2ccon2)CC1CCO (stereo not drawn)	3%	27%	1	4%	37%	-10
CCOC(=O)c1c(NC(=O)c2ccn(CC)n2)sc2c1CCC2	?	6%	-8	?	6%	-5
COc1ccc2c(c1OC)C(C1c3c(cc4c(c3OC)OCO4)CCN1C)OC2=O (stereo not drawn)	21%	?	-1	?	-12%	6
CCCCn1nc(C(=O)Nc2nc3c(s2)CCCC3)c2ccccc2c1=O	?	?	7	6.6µM*	-4%	-13
CCOc1cc(/C=C2\C(=O)N(c3ccc(C(N)=O)cc3)N=C2C)ccc1OC(=O)c1cccs1	9%	20%	5	4%	-1%	13
O=C(NC1CCSC1)c1cccc(Cl)c1 (stereo not drawn)	5%	-12%	-1	-8%	-7%	-5
Clc1ccc(/C=C/c2ncc[nH]2)c(Cl)c1	-7%	?	46*	?	-10%	65*
COc1cc(CC(=O)OCC(=O)NC2CCCC2)cc(OC)c1OC	3%	-12%	/	44%	-7%	/
COc1ccc2nc(-c3ccccc3)nc(SC)c2c1	11µM*	/	/	/	23%	/
CC(=O)C(C)n1c(CN(C)Cc2ccccc2)nc2c1c(=O)n(C)c(=O)n2C (stereo not drawn)	?	-12%	2	-27%	-6%	-10
CCCOC1CCCN(C(=O)CCc2nnc(CCCCc3ccccc3)o2)C1 (stereo not drawn)	?	?	34*	?	-2%	41*
CC1CCN(CC(=O)N2CCc3ccccc32)CC1	-10%	-2%	17*	-21%	-1%	25
O=C(N/N=C/C=C\c1ccccc1[N+](=O)[O-])c1ccncc1	-3%	-4%	1	-3%	74%	-9
Cc1ccccc1-c1cc(C(=O)Nc2nc3c(s2)CCCC3)c2ccccc2n1	?	?	11	?	-15%	43
CC(OC(=O)CCN=C1NS(=O)(=O)c2ccccc21)C(=O)Nc1ccc(F)c(F)c1F (stereo not drawn)	14%	-7%	/	39%	6%	/
COc1ccc(NC(=O)Nc2nnc(C(C)(C)C)s2)cc1	-10%	60%	23*	104%	9%	49*
COc1ccc(C2=NN(C(=O)CN3CCCC3)C(c3ccc(OC)cc3)C2)cc1 (stereo not drawn)	-15%	?	8	?	-9%	22
COC1=C(Nc2ccccc2)C(=O)c2ccccc2C1=O	?	5.9µM*	19*	1.9µM*	10µM*	23*
SMILES	HCV inh	Pf growth 48h	CHX counter	Pf growth 96h	AMA1 RON2 block	Shiga inhibitor
COc1ccc(O[C@H]2C=C[C@@H](c3ccccc3)O[C@@H]2COC(=O)CC/C(C)=N/O[C@@H](C)c2cn([C@H](CO)Cc3ccccc3)nn2)cc1	4%[8.37 µM]	?	-1	?	/	-3
COC(=O)C(Cc1c[nH]c2ccccc12)NC(=O)c1cc(-c2ccc(OC)c(OC)c2)oc1C (stereo not drawn)	10µM*	2.9µM*	8	?	-2%	-4
Cc1nc(NC(=O)C2CCCC2)sc1Cc1ccc2c(c1)OCO2	4%	?	22*	?	?	52
COC(=O)Cc1ccc(NC(=O)c2ccc(C)c(C)c2)cc1	?	/	45*	?	6%	51*
CN1CCN(c2ccc(S(=O)(=O)N3CCCCC3)cc2NC(=O)COc2cccc(Cl)c2)CC1	?	10µM*	/	?	-18%	/
CCSc1nnc(NC(=O)c2csc3c2CCC(C)C3)s1 (stereo not drawn)	7%	7%	0	/	2%	-7
O=C(CCN1C(=O)/C(=C\c2ccccc2Cl)SC1=S)N1CCN(c2ccccc2)CC1	19%	36%	2	?	-8%	-15
CC1Cc2ccccc2N1Cc1cccc([N+](=O)[O-])c1 (stereo not drawn)	-15%	-10%	9	-2%	10µM*	-8
Cc1ccc(C(=O)N[C@H](C(=O)Nc2cccc(S(=O)(=O)N3CCOCC3)c2)C(C)C)cc1	/	/	/	/	-1%	/
COc1ccc(-c2csc(NC(=S)NC(=O)/C=C/c3ccc(C(C)C)cc3)n2)cc1OC	?	?	23*	?	21%	14
CC(C)(C)NC(=O)CON=C1c2ccccc2-c2ccccc21	?	-13%	1	?	22%	9
CCOc1cc(/C=C2/NC(=O)N(CC(=O)Nc3cccc(C)c3)C2=O)ccc1OC	-13%	20%	9	-17%	12%	91
COc1ccc(NC(=O)O/N=C/c2c(C)nn(C(C)(C)C)c2C)cc1	-27%	153%	29*	281%	1%	45
Cc1ccc(-c2cn(-c3ccc(SC(F)F)cc3)c3[n+]2CCC3)cc1	?	0.37µM*	-1	?	-7%	14
COc1ccccc1NS(=O)(=O)c1cc(NC(=O)CCNC(C)=O)ccc1N1CCCCC1	?	?	/	10µM*	2%	/
CCCc1cc(=O)[nH]c(SCC(=O)Nc2nc3ccc(OCC)cc3s2)n1	9%	20%	14*	22%	-2%	52*
O=C(/C=C/c1ccccc1)N1CCOCC1	13%	18%	14	3.3µM*	-6%	6
COc1ccc(/C=N/NC(=O)CCn2cnc(-c3ccccc3)c2-c2ccccc2)cc1	9%	?	0	-25%	-8%	-6
COC(=O)c1ccc(C2c3c(n[nH]c3C)C(=O)N2c2ccc(C)cc2)cc1 (stereo not drawn)	9%	/	-2	5%	-5%	-8
CCCCc1cc(=O)oc2cc(OCC(=O)NCc3ccccn3)ccc12	-6%	6%	4	-5%	15%	-6
CN(C)CCNC(=O)c1cc2c(s1)-c1ccc(Cl)cc1SC2	11µM*	2.6µM*	-8	52%	3%	-20
COc1ccc2nc3cccc(OC)c3nc2c1	-13%	?	44*	?	-4%	63*
CCOC(=O)C(NC(=O)c1ccccc1)(OCC1(CC)COC1)C(F)(F)F (stereo not drawn)	16%	-27%	-3	-4%	-5%	-5
